# Data: PubChem BioAssay AID493185 (National Center for Advancing Translational Sciences (NCATS), 2011)
# Active and inactive are the calls of the source. A call without a number means that no potency is given here. Calls follow the shape of the dose curve; as a rule, active = well fitted activation curve with a large enough effect; inconclusive = small, poorly fitted or top-dose-only effect; inactive = no such curve, though single readings can be large or run the other way.
# Assay: Counterscreen for Identifying a Potential Treatment of Ataxia-Telangiectasia: Hit Validation
# Conditions: cell-free AlphaLISA/AlphaScreen artifact counterscreen, PBS only, no cells; series mostly up to 76.9 µM
# Excerpt: NIH Chemical Genomics Center [NCGC]
# NIH Molecular Libraries Probe Centers Network [MLPCN]
# Assay Submitter (PI): Wei Zheng and Yosef Shiloh
# Ataxia-telangiectasia (A-T) is a devastating and progressive disease for which, there is no cure. Although A-T is a multisystem disease, it is stereotyped characterized by its neurological symptoms such as truncal ataxia, due to cerebellar cortical degeneration of the Purkinje and granule cells. Other symptoms of A-T are telangiectasias (dilated blood vessels), primary immunodeficiency, marked sensitivity to ionizing radiation (IR), chromosomal instability and predisposition to cancer.
# The underlying genetic cause of A-T is null mutations in the ATM (A-T mutated) gene. ATM is a nuclear serine/threonine kinase that functions as a master regulator of the cellular responses to double strand breaks (DSBs) in the DNA. Upon activation by DSBs, ATM phosphorylates a plethora of downstream targets, including KAP-1 on […]. KAP-1 phosphorylation occurs shortly in response to DSBs and mediates global chromatin relaxation, which facilitates DSB repair. To screen for small molecules that will compensate for the loss of ATM in cells derived from A-T patients, we monitored KAP-1 phosphorylation as a readout for ATM-like activity using an AlphaLISA assay.
# 3. Library compounds, 23 nl, 76.7 - 0.61uM dilution series final concentration
# 4. Incubation, 60 min, 37C, 5% CO2, 95% humidity
# 6. Incubation, 30 min, 37C, 5% CO2, 95% humidity
# 7. Reagent, 1 ul, Premixed detection reagents and lysis buffer
# 8. Reagent, 1 ul, 0.6% Antifoam A
# 9. Incubation, 6 hr, 25C, 95% humidity
# 10. Readout, EnVision, EnVision plate reader. AlphaScreen 1536-well protocol
# PBS was dispensed into medium-binding white solid-bottom tissue culture treated Kalypsys plates with a Multidrop dispenser. Detection reagent and lysis buffer was 3.75nM Rab-a-pKAP1 antibody bound to 75 ng/ul AlphaScreen SA donor bead, 3.75 nM Biot-M-a-KAP1 antibody bound to AlphaLISA protein A acceptor bead, 0.5x protease inhibitor cocktail and 0.25x PerkinElmer lysis buffer. EnVision protocol for 1536-well AlphaScreen read (30ms excitation, 100ms read), about 10 min/plate. This assay is similar to the primary screen but is without cells. It aims to identify artifacts of the assay platform and unspecific hits.
# Potency is read from the fitted curve at half-maximal effect.
row,Structure (SMILES),Potency
1,CCN(CC)S(=O)(=O)c1cccc(N=Nc2c(O)n(CC)c(=S)n(CC)c2=O)c1,inactive
2,CCc1ccc(N2C(=O)NC(=O)/C(=C\C=C\c3ccco3)C2=O)cc1,inactive
3,Cc1cc(O)c2c(c1)C(=O)C13C(=C2O)C(=O)[C@H]2[C@@H](O)[C@@H]1[C@H]1[C@H](O)[C@@H]3C(=O)C3=C(O)c4c(O)cc(C)cc4C(=O)C312 (stereo not given in full),7.33 µM (active)
4,C/C=C/c1ccc2c(c1)OCO2,inactive
5,CCCCC(=O)N/N=C/c1c(O)n(CCC2=CCCCC2)c(=O)[nH]c1=O,inactive
6,CN1CCN(c2ccc([N+](=O)[O-])c3no[n+]([O-])c23)CC1,inactive
7,Cc1ccc(-n2c(O)c(C=NCC3CCCO3)c(=O)[nH]c2=O)c(C)c1 (stereo not given),inactive
8,CC(=O)OC1CC[C@]2(C#N)[C@H]3CC[C@]4(C)[C@H](C5C=CC(=O)O5)CCC4(O)C3CCC2(O)C1 (stereo not given in full),inactive
9,CC1(C)C[C@H]2C=C(C=O)[C@]3(C=O)C[C@]3(C)[C@H]2C1,inactive
10,COC(=O)C1=C(c2ccc(OCc3ccccc3)cc2)C[C@@H]2CC[C@H]1N2C(=O)NCc1cccc(C(F)(F)F)c1,inactive
11,CCCCn1c(O)c(C(=O)/C=C/c2c[nH]c3ccccc23)c(=O)[nH]c1=O,inactive
12,CCN1C(=O)N(CC)C(=O)C2(Cc3ccccc3N3CCN(c4ccccc4)CC32)C1=O (stereo not given),inactive
13,O=C1Nc2ccccc2C1Cc1nc2ccccc2c(=O)n1-c1ccccc1 (stereo not given),inactive
14,CC(C)c1ccc(-n2c(O)c(C=NC(CCS(C)=O)C(=O)O)c(=O)[nH]c2=S)cc1 (stereo not given),inactive
15,O=C(c1cccnc1)C1CCCN(Cc2nc(-c3cnccn3)no2)C1 (stereo not given),inactive
16,CCN(CC)S(=O)(=O)c1ccc(C(=O)NC2CN3CCC2CC3)cc1 (stereo not given),inactive
17,Cc1nc2ccccc2c(=O)n1-c1ccc(F)cc1F,inactive
18,Cc1cccc(N2C(=O)NC(=O)/C(=C\C=C\c3ccco3)C2=O)c1,inactive
19,Cc1ccc(C)c(NP(=O)(Oc2ccccc2)Oc2ccccc2)c1,inactive
20,CN1CCCC(C(O)(c2ccccc2)c2ccccc2)C1 (stereo not given),inactive
